# mcGAS MS inh: inhibitors of mouse cGAS | Q8C6L5 | recombinant mouse cGAS, cGAMP by RapidFire MS | inhibition, % at 12.5 µM | 130,000 tested, 0.18% active;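 active = inhibition of cGAS enzyme activity at or above 60%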;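 note: enzyme stimulated by 45 bp dsDNA with ATP and GTP substrates; cGAMP share of summed cGAMP plus half ATP and half GTP signals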
# Target sequence (Q8C6L5 whole entry, looked up): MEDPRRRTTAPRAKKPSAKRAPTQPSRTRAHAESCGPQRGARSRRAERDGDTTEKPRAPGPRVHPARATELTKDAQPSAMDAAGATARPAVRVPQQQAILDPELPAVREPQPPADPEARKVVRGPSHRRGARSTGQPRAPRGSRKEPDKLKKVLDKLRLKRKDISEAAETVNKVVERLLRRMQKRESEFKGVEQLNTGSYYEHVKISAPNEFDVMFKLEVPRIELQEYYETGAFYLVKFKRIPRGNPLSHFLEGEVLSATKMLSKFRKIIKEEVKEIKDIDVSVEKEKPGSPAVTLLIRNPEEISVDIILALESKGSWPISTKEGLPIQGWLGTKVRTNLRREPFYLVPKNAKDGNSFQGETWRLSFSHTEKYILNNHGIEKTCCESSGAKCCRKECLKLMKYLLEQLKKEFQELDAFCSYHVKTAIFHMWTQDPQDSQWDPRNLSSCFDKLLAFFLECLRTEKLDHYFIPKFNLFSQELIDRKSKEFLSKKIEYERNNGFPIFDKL
# Active calls of the source: *; ! = not active in a repeat. The full list was thinned out, with hits kept by preference.
SMILES,mcGAS MS inh
COc1cc(C=C2SC(=S)NC2=O)cc(OC)c1,-4.8
CCCCCCCCCCCC[N+](C)(C)CCOc1ccccc1,9.3
CCC(c1ccnn1C)n1cnc(-c2ccccc2)c1-c1nccn1C (stereo not given),-4.4
N#Cc1ccc(C2C(C(=O)O)CCC(=O)N2CC2CCCO2)cc1 (stereo not given),-4.2
O=C1CN(Cc2nnc(-c3ccc(Br)cc3)o2)CCN1,19.6
COC(=O)CSC1=NS(=O)(=O)c2ccccc2N1,-3.3
CCNC(=O)CCC(=O)Nc1ccc(OC2CCCC2)c(F)c1,-8.1
CC1Sc2ccc(-c3ccco3)cc2N(Cc2ccc(Cl)cc2)C1=O (stereo not given),65.7*
CN(CCc1cn[nH]c1)C(=O)CC(c1ccccc1)c1ccc(Cl)cc1 (stereo not given),-3.2
Cc1ccc(C(=O)Nc2ccc(S(=O)(=O)O)c3cc(S(=O)(=O)O)cc(S(=O)(=O)O)c23)cc1NC(=O)c1cccc(NC(=O)Nc2cccc(C(=O)Nc3cc(C(=O)Nc4ccc(S(=O)(=O)O)c5cc(S(=O)(=O)O)cc(S(=O)(=O)O)c45)ccc3C)c2)c1,93.3*
COC(=O)Oc1cc2oc(=O)sc2cc1Br,2.4
CC(=O)c1c(C)oc2ccc(N(C(=O)c3ccncc3)S(=O)(=O)c3ccc(C(C)(C)C)cc3)cc12,-9.0
Cc1cccc(NC(=O)C(NC(=O)NCc2ccc(F)cc2)C(C)C)c1C (stereo not given),-7.4
CCc1cccc(CC)c1NC(=O)CN1C(=O)NC(C)(c2ccco2)C1=O (stereo not given),-8.5
CC(C)c1nc(NC(=O)c2cn(Cc3cccs3)nn2)n[nH]1,-5.3
CCOC(=O)c1nn(-c2ccccc2)c(=O)cc1OS(=O)(=O)c1cccs1,0.5
CCOc1ccc(OC(C)C(=O)NNC(=O)C(C)n2cccn2)cc1 (stereo not given),0.2
S=c1[nH]nc(-c2sc3ccccc3c2Cl)o1,91.8*
COCCn1c(=NC(=O)c2ccc3ncsc3c2)sc2cc(S(C)(=O)=O)ccc21,-4.2
CCN(C)S(=O)(=O)NCC1CCN(Cc2cccc(C)n2)C1 (stereo not given),-7.7
COc1ccc2cc(CNC(=O)NC(C)c3ccc(F)c(F)c3)ccc2c1 (stereo not given),1.8
CCO[C@H]1CN(C)C[C@@H]1NC(=O)c1cc(COc2cccc(F)c2)[nH]n1,-13.9
COCCc1noc(CN(C)C[C@]2(O)CCCN3CCCC[C@@H]32)n1,-0.8
COc1c(Cl)cc(NC(=O)c2scnc2C)cc1Cl,-2.4
CC1CCC(C)N1C(=O)c1cnn2c(-c3ccccc3)ccnc12 (stereo not given),-6.3
SMILES,mcGAS MS inh
CN1CCN(C2CCN(C(=O)c3ccccc3)CC2)CC1C(=O)O (stereo not given),10.9
CC(C)c1cc(-c2nn3c(C(C)(C)C)nnc3s2)n[nH]1,75.4*
Fc1ccc(N2CCCN(Cc3cnc(-c4ccccn4)nc3)CC2)cc1,-6.1
N#Cc1cccc(NN=C2CCN(c3ccc(F)cc3)CC2)c1,88.7*
N#Cc1ccc(/C=C2\SCCc3ccccc3C2=O)cc1,7.2
Cn1c(N)c(C(=O)CSc2nnc3c(n2)[nH]c2ccccc23)c(=O)n(C)c1=O,-5.1
COc1ccc(-c2ccc(/C=C3\SC(=S)NC3=O)o2)c([N+](=O)[O-])c1,64.9*
COc1ccc2cc(CN3CCCN(c4ccncc4)CC3)c(=O)[nH]c2c1,60.4*
Cc1cccc(N=Cc2nc(-c3cccc4ccccc34)oc2O)c1,88.0*
COc1cc(S(=O)(=O)n2cc(C)nc2-c2ccccc2)c(C)cc1C,-9.9
CCN(CC)C(=O)COC(=O)CN1C(=O)NC2(CCCCC2C)C1=O (stereo not given),-6.1
CSC1(CNC(=O)c2ccc(Oc3ccccc3)nc2)CCOCC1,-13.0
CC1Oc2cc(Cl)ccc2N(c2ccccc2)C1=O (stereo not given),-9.0
CC(C)OC(=O)C(C#N)=Cc1ccc([N+](=O)[O-])o1,64.3*
COc1ccc2[nH]c(-c3nn4c(C(C)C)nnc4s3)cc2c1,-3.7
Cc1ccc(C(C2Sc3nc(C)nn3C2=O)N2CCCCC2)cc1 (stereo not given),-8.4
Cc1c(C)n2c3c(=O)n(CCc4ccccc4)c(=O)n(C)c3nc2n1CC1CCCO1 (stereo not given),-4.1
COC(=O)NC(=O)CN(C)C1CCC(c2ccccc2)CC1 (stereo not given),-6.7
CCOC(=O)Cn1nc(C)c(C)c(C#N)c1=O,-7.0
Cc1ccccc1CN1C(=O)CON=C1c1ccc(N(C)C)cc1,2.8
N#CC(=Cc1ccc([N+](=O)[O-])o1)c1nc(C2CC2)cs1,-15.8
O=C1C=CC2C3C(=O)N(c4ccccc4)C(=O)C3C1N2c1ccccc1 (stereo not given),92.0*
Cc1cc2nc(-c3ccccc3)c(=O)n(C)c2cc1C,2.2
COC(=O)C1=C(C)NC(C)=C(C(=O)OCCN)C1c1ccccc1C(F)(F)F (stereo not given),-7.1
Cc1cc(C)cc(C(=O)NCC(=O)N(C)CC23CC4CC(CC(C4)C2)C3)c1,2.3
SMILES,mcGAS MS inh
CCCN1CCCC1C(=O)N1CCCN(Cc2nccn2C)CC1 (stereo not given),93.6*
O=C(O)C12CCCC(Br)(CCC1)C2,2.4
CSCc1nc2ccccc2n1CC(=O)Nc1ncc(C)s1,21.1
O=C(c1cc(-c2ccc(O)cc2)n[nH]1)N1CCC(c2ccncc2)CC1,2.1
N#Cc1cccc(NC(=O)N2CCN(c3ccc(C#N)cc3F)CC2)c1,-0.5
C[n+]1cc2c3c(ccc2c2ccc4cc5c(cc4c21)OCO5)OCO3,85.4*!
Cc1cc(O)cc(O)c1C(=O)O,46.1
O=C(CNCCCc1cccnc1)Nc1ccc(Cl)cc1F,-2.9
OCc1cc(O)c2c(O)c3c(O)cccc3c(O[C@@H]3O[C@H](CO)[C@H](O)[C@@H](O)[C@H]3O)c2c1,-6.1
Cc1cc2cc(C(=O)NC(Cn3ccnc3)C(C)C)ccc2o1 (stereo not given),-3.7
CCSc1nnc2c(=O)[nH]c(=O)[nH]c2n1,83.8*
COc1ccc2[nH]c(=O)c(CN3CCC(N4CCCC(O)C4)CC3)cc2c1 (stereo not given),2.3
CN(C)N=CC=C1CCC(=Cc2ccc(C(F)(F)F)cc2)C1=O,-2.8
CCCCOc1ccc(C(=O)Nc2ccc3c(c2)N(CCC)C(=O)C(C)(C)CO3)cc1,6.5
COc1ccc(CNc2ccccc2-n2cccn2)cc1C,-0.9
CN(CCCn1ccnc1)C(=O)Nc1cccc(Oc2ccccn2)c1,-6.2
Clc1ccc2nc(CSc3ncnc4sc5c(c34)CCC5)cn2c1,-1.8
Cc1ccc(N=Nc2c(-c3ccccc3)[nH]n(-c3ccccc3)c2=O)cc1Br,25.1
COc1ccc(CCNC(=O)CC2CSc3nc4c(c(=O)n32)CCCC4)cc1OC (stereo not given),-6.7
CO[C@@H](C(=O)N1CC(c2cccnc2)C1)c1ccccc1,-8.6
CCN(CC)S(=O)(=O)c1cccc(C(=O)Nc2nnc(C(C)C)s2)c1,1.9
O=c1[nH][nH]c2c1SCc1ccccc1-2,-3.0
O=C(Nc1cccc(S(=O)(=O)Nc2ccc(Br)cc2)c1)C1CCCCC1,23.6
CC(=O)c1ccc(OCc2ccccc2)c(OCc2ccccc2)c1O,-4.9
C[N+](C)(C)CCCCCC[N+](C)(C)C,-8.4
SMILES,mcGAS MS inh
O=c1c(O[C@@H]2O[C@H](CO)[C@@H](O)[C@H](O)[C@H]2O)c(-c2ccc(O)c(O)c2)oc2cc(O)cc(O)c12,10.9
CC1(C(=O)Nc2ccccc2)CCN1C(=O)c1ccco1 (stereo not given),-8.4
C=C1C(C)(C)[C@H]2CC[C@]1(C(=O)N1CCc3nc(C)n(C)c(=O)c3CC1)C2,6.2
CC(C)C(=O)Nc1cc(C2CC2)nn1C1CCS(=O)(=O)C1 (stereo not given),82.0*
COc1ccc(Cl)cc1CN1C(=O)CON=C1c1ccc(C)cc1,63.2*
Cc1nc2c(cc(OS(=O)(=O)c3cccs3)c3ccsc32)s1,62.0*
Cc1cc(C(=O)N2CCN(c3cc(F)ccc3F)CC2)n[nH]1,-11.9
COCCN(Cc1ccncc1Cl)C(C)(C)CO,-0.7

# Assay outcomes: PubChem, Fisher Drug Discovery Resource Center
